This is an account of results in PubChem BioAssay.

Calls of active or inactive are those of the source.

The subject of assay [1] is PRMT1 (protein arginine N-methyltransferase 1). Kind of assay: PRMT1 binders on small-molecule microarrays, primary screen, biochemical, small-molecule microarray, 635 nm fluorescence (AID 1088).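 Also: binding of Prmt1 protein to compounds spotted on small-molecule microarray slides.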 To be noted: small-molecule microarray binding, higher = more signal.
The nature of assay [2]: yeast growth modulation, basal conditions, primary screen, YJM789 clinical isolate, OD600, 24 h (AID 1089).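 Also: growth of clinical yeast isolate S. cerevisiae YJM 789 seeded 1000 cells per well; test concentration not given here.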 To be noted: S. cerevisiae YJM789 growth, higher = more signal, called active from +8 up or from −8 down.
The nature of assay [3]: fission yeast growth modulation, primary screen, strain 972, OD600, 24 h, no modulator (AID 1090).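 Also: basal condition with compound alone and no growth modifier present; test concentration not given here.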 To be noted: S. pombe 972 growth, higher = more signal, called active from +8 up or from −8 down.
Assay [4] in a line: S. cerevisiae growth modulation with rapamycin, primary screen, strain BY4716, OD600, 96 h (AID 1091). Also: test concentration not given here. To be noted: higher = more signal, called active from +8 up or from −8 down.
In assay [5] the target is Torsin-1A-interacting protein 2 (Homo sapiens) (UniProt Q8NFQ8). Kind of assay: LULL1 binders on small-molecule microarray, primary screen, cell lysate, human LULL1 lysate, 635/667 nm fluorescence (AID 1092).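 Also: probe is lysate of COS7 cells overexpressing human LULL1; score merges per-feature 667 nm fluorescence with signal-to-noise.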 To be noted: hLULL1 lysate binding, 635 nm fluorescence, higher = more signal.
Assay [6] can be described thus: E. coli growth modulation, two-sided OD650, primary screen, E. coli filamentation project, strain DRC41, 24 h (AID 1093).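 Also: MC1000 strain lacking acrAB efflux and sulA so SOS filamentation is blocked; test concentration not given here.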 Particulars: OD650, 24 h, higher = more signal, called active from +8 up or from −8 down.
Assay [7] in a line: small-molecule microarray binders of probe aLefty2, primary screen, biochemical, biotinylated probe, 635/667 nm fluorescence (AID 1094).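 Also: score merges spot fluorescence near 667 nm with spot signal-to-noise ratio.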 To be noted: higher = more signal.
Assay [8] has as its system Noggin (protein binding on small-molecule microarray). Kind of assay: Noggin binders on small-molecule microarray, primary screen, biochemical, 635/667 nm fluorescence (AID 1095).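 Also: score merges 667 nm feature fluorescence with signal to noise over triplicate slides.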 To be noted: 635 nm fluorescence, higher = more signal.
In assay [9] the target is Neurogenic locus notch homolog protein 3 (Homo sapiens) (UniProt Q9UM47). The experiment in a line: NOTCH3 binders on small-molecule microarray, primary screen, biochemical, 635/667 nm fluorescence (AID 1096). Particulars: NOTCH3 binding, 635 nm fluorescence, higher = more signal.
Assay [10] is described as follows: small-molecule microarray binders of probe aEGFR, primary screen, biochemical, biotinylated probe, 635/667 nm fluorescence (AID 1097).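 Also: probe is a biotinylated anti-EGFR antibody binding compounds printed on slides; score combines fluorescence near 667 nm and signal to noise of each spot.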 To be noted: higher = more signal.
For assay [11], the system named is Plasmodium falciparum Sir2 (PF13_0152, Sir2A). Kind of assay: pfSir2 binders on small-molecule microarrays, primary screen, biochemical, small-molecule microarray, 635 nm fluorescence (AID 1098).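 Also: score merges spot fluorescence intensity with its signal-to-noise ratio.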 Particulars: small-molecule microarray binding, fluorescence 635 nm; higher = more signal.
A short description of assay [12]: small-molecule microarray binders of probe aDKK1, primary screen, biochemical, biotinylated probe, 635/667 nm fluorescence (AID 1099).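 Also: score merges 667nm spot fluorescence with signal to noise across triplicate slides; reference of the scale not given here.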 Particulars: higher = more signal.
Assay [13] can be described thus: small-molecule microarray binders of probe aCHRDL2, primary screen, biochemical, biotinylated probe, 635/667 nm fluorescence (AID 1100). Particulars: higher = more signal.
Assay [14] in a line: splicing luciferase reporter signal modulators, primary screen, spliceosome inhibition project, cell-based, HEK293, splice +/- reporter (AID 1101).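 Also: HEK293 cells carrying a splicing-competent luciferase reporter gene; test concentration not given here.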 To be noted: luminescence, 24 h, higher = more signal, called active from +8 up or from −8 down.
Assay [15] deals with Fibroblast growth factor 10 (Homo sapiens) (UniProt O15520). The experiment in a line: FGF10 binders on small-molecule microarrays, primary screen, biochemical, small-molecule microarray, 635 nm fluorescence (AID 1102). Particulars: FGF10 binding, fluorescence 635 nm, higher = more signal.
Assay [16] relates to glycogen synthase kinase-3 (GSK3A per assay name; protocol says GSK3B). The experiment in a line: GSK3 binders on small-molecule microarrays, primary screen, biochemical, small-molecule microarray, 635 nm fluorescence, GSK3A (AID 1103). Also: the record names both GSK3A and GSK3B. Particulars: small-molecule microarray binding, fluorescence 635 nm; higher = more signal.
In assay [17] the target is Epidermal growth factor receptor (Homo sapiens) (UniProt P00533). Kind of assay: EGFR binders on small-molecule microarrays, primary screen, biochemical, small-molecule microarray, 635 nm fluorescence (AID 1104).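 Also: score merges 667 nm emission intensity with spot signal to noise over triplicate slides.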 To be noted: EGFR binding, higher = more signal.
The target of assay [18] is Follistatin-related protein 3 (Homo sapiens) (UniProt O95633). The experiment in a line: FSTL3 binders on small-molecule microarrays, primary screen, biochemical, small-molecule microarray, 635 nm fluorescence (AID 1105).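 Also: score merges emission near 667 nm and signal to noise per printed spot across three slides.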 To be noted: FSTL3 binding, higher = more signal.
In assay [19] the target is Dickkopf-related protein 1 (Homo sapiens) (UniProt O94907). The experiment in a line: DKK1 binders on small-molecule microarrays, primary screen, biochemical, small-molecule microarray, 635 nm fluorescence scan (AID 1106).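 Also: score merges emission near 667 nm with signal to noise over three replicate slides.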 Particulars: DKK1 binding, higher = more signal.
In assay [20] the test system is Inhibin beta A chain (activin A). The experiment in a line: INHBA (activin A) binders on microarrays, primary screen, biochemical, small-molecule microarray, 635 nm fluorescence scan (AID 1107).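 Also: mouse activin A protein probed at 4.33 µg/mL on printed slides; score merges bound-protein fluorescence near 667 nm with spot signal-to-noise.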 Particulars: small-molecule microarray binding, higher = more signal.

Fibroblast growth factor 10 (Homo sapiens), sequence (O15520 whole entry, looked up): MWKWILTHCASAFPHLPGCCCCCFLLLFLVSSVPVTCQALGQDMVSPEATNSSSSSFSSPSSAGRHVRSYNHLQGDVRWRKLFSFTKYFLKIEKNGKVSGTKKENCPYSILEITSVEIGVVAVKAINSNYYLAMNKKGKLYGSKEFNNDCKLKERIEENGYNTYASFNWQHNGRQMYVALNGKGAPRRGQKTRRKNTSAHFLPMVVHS
Follistatin-related protein 3 (Homo sapiens), sequence (O95633 whole entry, looked up): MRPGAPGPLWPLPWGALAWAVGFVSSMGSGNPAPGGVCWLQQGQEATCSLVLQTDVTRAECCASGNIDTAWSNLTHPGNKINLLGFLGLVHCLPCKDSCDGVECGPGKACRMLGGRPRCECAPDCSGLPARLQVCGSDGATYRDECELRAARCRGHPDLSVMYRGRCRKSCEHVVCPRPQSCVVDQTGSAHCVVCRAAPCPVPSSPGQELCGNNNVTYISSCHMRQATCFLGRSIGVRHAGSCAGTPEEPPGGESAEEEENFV
Dickkopf-related protein 1 (Homo sapiens), sequence (O94907 whole entry, looked up): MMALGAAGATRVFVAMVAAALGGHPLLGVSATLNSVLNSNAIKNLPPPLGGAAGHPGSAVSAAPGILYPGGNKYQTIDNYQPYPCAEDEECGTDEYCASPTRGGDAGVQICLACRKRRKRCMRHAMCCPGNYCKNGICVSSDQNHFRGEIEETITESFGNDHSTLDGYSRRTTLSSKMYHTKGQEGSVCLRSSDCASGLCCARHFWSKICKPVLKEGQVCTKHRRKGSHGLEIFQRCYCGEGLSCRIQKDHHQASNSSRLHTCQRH
Epidermal growth factor receptor (Homo sapiens), sequence (P00533 whole entry, looked up): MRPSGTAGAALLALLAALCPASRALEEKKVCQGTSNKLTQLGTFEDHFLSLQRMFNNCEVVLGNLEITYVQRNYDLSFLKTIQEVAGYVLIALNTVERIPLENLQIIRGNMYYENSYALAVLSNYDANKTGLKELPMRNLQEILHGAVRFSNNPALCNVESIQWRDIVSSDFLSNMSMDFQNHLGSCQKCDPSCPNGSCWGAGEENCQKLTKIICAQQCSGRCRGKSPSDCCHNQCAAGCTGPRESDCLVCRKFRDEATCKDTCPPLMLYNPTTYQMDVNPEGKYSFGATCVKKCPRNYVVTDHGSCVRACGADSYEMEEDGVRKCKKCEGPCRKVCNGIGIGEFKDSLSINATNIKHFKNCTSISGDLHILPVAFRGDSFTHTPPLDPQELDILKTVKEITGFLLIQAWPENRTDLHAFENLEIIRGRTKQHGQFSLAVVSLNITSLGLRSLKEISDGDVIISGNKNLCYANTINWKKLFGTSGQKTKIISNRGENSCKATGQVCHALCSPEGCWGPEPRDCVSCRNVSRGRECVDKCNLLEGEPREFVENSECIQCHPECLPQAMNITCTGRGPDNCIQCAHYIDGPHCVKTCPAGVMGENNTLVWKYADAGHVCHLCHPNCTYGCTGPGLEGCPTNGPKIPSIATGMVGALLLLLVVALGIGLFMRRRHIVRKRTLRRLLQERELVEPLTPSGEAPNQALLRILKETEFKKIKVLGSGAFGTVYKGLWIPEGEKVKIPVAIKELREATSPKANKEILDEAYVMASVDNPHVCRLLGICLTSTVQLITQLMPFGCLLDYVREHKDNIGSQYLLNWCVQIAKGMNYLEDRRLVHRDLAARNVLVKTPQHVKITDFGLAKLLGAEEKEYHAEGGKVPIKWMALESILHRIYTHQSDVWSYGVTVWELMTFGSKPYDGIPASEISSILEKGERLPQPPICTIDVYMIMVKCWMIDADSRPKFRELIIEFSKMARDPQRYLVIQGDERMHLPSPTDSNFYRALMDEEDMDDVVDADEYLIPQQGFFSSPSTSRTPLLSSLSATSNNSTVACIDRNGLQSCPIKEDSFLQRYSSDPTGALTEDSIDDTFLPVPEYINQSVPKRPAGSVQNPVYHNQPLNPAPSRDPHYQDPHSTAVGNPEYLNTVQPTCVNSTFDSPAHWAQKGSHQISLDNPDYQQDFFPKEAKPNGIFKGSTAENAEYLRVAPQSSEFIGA
Torsin-1A-interacting protein 2 (Homo sapiens), sequence (Q8NFQ8 whole entry, looked up): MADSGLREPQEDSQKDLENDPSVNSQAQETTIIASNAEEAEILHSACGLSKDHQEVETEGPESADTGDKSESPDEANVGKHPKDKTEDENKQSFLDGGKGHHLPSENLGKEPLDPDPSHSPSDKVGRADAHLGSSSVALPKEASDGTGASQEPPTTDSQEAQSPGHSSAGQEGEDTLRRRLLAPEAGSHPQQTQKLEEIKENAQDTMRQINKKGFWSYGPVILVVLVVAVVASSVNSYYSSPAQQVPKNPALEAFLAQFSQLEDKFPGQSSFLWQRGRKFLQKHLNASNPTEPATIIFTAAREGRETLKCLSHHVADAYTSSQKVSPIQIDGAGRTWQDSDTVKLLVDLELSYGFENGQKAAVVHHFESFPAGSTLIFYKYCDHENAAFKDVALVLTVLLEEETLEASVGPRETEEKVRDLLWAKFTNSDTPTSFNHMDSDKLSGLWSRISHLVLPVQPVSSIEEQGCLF
Neurogenic locus notch homolog protein 3 (Homo sapiens), sequence (Q9UM47 whole entry, looked up): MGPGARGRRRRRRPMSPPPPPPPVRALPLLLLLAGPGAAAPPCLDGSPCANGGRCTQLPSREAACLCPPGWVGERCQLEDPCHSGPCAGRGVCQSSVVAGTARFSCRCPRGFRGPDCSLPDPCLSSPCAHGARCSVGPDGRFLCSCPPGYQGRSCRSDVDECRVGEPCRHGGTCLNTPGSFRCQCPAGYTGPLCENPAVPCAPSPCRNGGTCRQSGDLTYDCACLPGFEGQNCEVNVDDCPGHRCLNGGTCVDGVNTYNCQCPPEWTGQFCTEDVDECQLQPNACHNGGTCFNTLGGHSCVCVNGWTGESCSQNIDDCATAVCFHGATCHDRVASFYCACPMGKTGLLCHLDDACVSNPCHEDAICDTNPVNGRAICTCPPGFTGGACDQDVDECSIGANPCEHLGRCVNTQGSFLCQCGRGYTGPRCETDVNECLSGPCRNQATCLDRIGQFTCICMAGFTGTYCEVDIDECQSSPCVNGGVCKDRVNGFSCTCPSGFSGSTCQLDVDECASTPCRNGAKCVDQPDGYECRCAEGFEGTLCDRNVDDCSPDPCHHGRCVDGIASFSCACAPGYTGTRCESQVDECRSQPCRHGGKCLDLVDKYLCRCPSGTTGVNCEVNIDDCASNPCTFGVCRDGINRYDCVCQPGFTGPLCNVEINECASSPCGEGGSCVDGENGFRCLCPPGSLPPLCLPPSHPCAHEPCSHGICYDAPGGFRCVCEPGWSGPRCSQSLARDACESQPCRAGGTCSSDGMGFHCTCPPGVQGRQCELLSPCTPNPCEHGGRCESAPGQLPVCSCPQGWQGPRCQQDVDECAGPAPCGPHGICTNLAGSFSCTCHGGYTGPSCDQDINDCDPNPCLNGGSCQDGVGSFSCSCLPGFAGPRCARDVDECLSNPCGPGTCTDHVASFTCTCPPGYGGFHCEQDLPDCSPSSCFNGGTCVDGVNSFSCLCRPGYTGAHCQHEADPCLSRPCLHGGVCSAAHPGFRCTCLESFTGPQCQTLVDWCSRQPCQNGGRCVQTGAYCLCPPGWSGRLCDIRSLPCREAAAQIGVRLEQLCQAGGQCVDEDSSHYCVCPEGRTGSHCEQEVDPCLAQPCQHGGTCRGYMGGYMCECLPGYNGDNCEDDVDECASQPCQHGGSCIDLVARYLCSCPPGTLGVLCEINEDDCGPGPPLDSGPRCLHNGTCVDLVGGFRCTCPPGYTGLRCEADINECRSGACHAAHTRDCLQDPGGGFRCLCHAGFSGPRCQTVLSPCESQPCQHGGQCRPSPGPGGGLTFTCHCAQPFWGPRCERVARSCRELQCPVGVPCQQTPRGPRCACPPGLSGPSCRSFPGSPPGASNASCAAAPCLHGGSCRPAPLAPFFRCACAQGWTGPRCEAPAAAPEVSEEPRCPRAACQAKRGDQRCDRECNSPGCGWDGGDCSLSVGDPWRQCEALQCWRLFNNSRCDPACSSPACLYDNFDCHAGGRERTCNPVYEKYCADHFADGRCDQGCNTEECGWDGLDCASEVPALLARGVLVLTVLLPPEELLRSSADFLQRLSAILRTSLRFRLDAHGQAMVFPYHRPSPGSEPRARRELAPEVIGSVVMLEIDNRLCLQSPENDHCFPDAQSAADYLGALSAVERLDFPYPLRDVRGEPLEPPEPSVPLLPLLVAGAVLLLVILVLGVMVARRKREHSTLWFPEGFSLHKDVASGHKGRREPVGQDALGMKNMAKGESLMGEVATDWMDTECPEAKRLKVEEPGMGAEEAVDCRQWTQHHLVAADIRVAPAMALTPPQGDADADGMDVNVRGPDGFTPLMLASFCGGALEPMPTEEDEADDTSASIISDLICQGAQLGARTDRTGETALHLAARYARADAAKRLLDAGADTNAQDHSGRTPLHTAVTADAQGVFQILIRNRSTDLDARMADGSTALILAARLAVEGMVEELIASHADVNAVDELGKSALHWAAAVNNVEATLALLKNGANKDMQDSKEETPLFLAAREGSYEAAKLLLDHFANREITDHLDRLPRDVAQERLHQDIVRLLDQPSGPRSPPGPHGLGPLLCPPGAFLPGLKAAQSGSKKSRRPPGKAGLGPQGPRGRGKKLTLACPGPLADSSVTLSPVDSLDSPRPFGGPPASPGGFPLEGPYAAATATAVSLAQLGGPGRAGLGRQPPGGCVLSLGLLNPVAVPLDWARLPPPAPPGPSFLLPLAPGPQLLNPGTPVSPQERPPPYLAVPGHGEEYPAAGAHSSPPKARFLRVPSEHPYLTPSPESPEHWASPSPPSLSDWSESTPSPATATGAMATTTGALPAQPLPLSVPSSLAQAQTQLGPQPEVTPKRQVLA

As to `CC(C)[Si](C#CCCCC#N)(O[C@H](c1ccccc1)c1cn([C@H](CO)Cc2ccccc2)nn1)C(C)C`, the composite z-score was 0.848 in assay [1]; 1.25 in assay [5]; -0.181 in [7]; 0.349 in [8]; 1.02 in assay [9]; -0.0843 in assay [10]. The composite z-score in assay [11] is 0.726; in [12], -0.151; in assay [13], 0.138; in assay [15], 0.61; in assay [16], 0.709; in assay [17], 0.52. In addition, the composite z-score worked out at 1.36 in assay [18], 0.598 in assay [19] and 0.0469 in [20]. For the same compound, the z-score was -2.62 (inactive) in [2]; -11.3 (active) in [3]; -4.64 (inactive) in assay [4]; 1.4 (inactive) in assay [6]; -0.401 (inactive) in [14].
With `COc1ccc([Si](C)(C)[C@@H]2[C@@H](CC(=O)N3Cc4ccccc4C[C@H]3CO)O[C@]3(C(=O)N(Cc4cccc(N5C(=O)c6cccc7cccc5c67)c4)c4ccccc43)[C@H]2C)cc1`, the composite z-score in assay [1] is 1.56; in assay [5], 1.6; in assay [7], -0.0144; in assay [8], 1.08; in assay [9], 1.09; in assay [10], 0.0276. The composite z-score in [11] is 1.25; in assay [12], -0.199; in assay [13], 0.208; in assay [15], 0.579; in assay [16], 0.313; in [17], 0.982. Also, the values for the composite z-score in assay [18], in [19] and in assay [20] were 1.43, 1.43 and 0.636, respectively. For the same compound, the z-score in assay [2] is -0.258 (inactive); in assay [3], 0.93 (inactive); in assay [4], 2.43 (inactive); in assay [6] it was -0.342 (inactive); in assay [14] it was 0.93 (inactive).
`COc1ccccc1CN1C(=O)c2ccccc2[C@](Cc2ccccc2I)(C(=O)NCC(F)(F)F)[C@@H]1c1ccc(CO)cc1`: the composite z-score was found to be 1.55 in assay [1]; 3.22 in assay [5]; 0.126 in assay [7]; 0.576 in assay [8]; 0.872 in assay [9]; 0.0024 in assay [10]. Besides, the composite z-score is 1.31 in assay [11]; 0.984 in [12]; 0.854 in [13]; 0.7 in assay [15]; 1.29 in assay [16]; -0.24 in assay [17]. Besides, the composite z-score is 1.1 in [18], -0.532 in assay [19] and 0.513 in [20]. Besides, the z-score in assay [2] was -0.23 (inactive); in assay [3], -0.503 (inactive); in assay [4], 0.0879 (inactive); in assay [6], -1.13 (inactive); in assay [14] it was 0.377 (inactive).
Regarding `NC(N)=NCCCn1cc(CNC(=O)[C@@H](N)Cc2ccccc2)nn1`, the composite z-score in [1] is 0.605; in [5], 1.14; in [7], 0.0616; in [8], 0.743; in [9] it was 0.179; in [10], 0.0221. For the same compound, the composite z-score in assay [11] is 1.23; in [12], 0.174; in assay [13] it was 0.34; in [15], 0.697; in [16], 0.0853; in assay [17], -0.38. The composite z-score turned out to be 1.36 in assay [18], 0.0571 in assay [19] and 0.9 in assay [20]. The z-score in assay [2] was 0.567 (inactive); in assay [3], -0.627 (inactive); in [4], -0.933 (inactive); in [6], -1.08 (inactive); in assay [14], 0.292 (inactive).
In the case of `COC(=O)[C@@]1(Cc2ccc(OC)cc2)[C@@H]2C(=CC(=O)[C@H]2CC(=O)C(=O)N(C)C)CN1C(=O)c1ccccc1`, the composite z-score in assay [1] is 0.464; in assay [5], 3.54; in [7] it was 0.413; in assay [8], -0.343; in assay [9], 1.03; in [10], 0.0364. In addition, the composite z-score in assay [11] was 0.86; in assay [12], 1.22; in assay [13], 1.09; in assay [15], 0.945; in [16], 1.07; in [17], -0.208. Also, the composite z-score in assay [18] was 1.03; in assay [19], -0.568; in assay [20], 0.928. Besides, the z-score in assay [2] was 0.244 (inactive); in [3], 0.693 (inactive); in assay [4], 2.88 (inactive); in assay [6], -1.08 (inactive); in assay [14] it was -2.59 (inactive).
Turning to `C=C(COC)/C(=C/C[C@H](OC(=O)c1ccncc1)c1ccccc1OCCO)c1cnc2ccccc2c1`, the composite z-score was 1.54 in [1]; 2.94 in [5]; -0.345 in assay [7]; 1.44 in [8]; 1.02 in [9]; 0.0024 in assay [10]. Further, the composite z-score in [11] was 1.32; in [12], 0.29; in assay [13], -0.627; in assay [15], 1.45; in [16], 1.32; in assay [17] it was 0.788. Moreover, the composite z-score was found to be 1.48 in assay [18], 0.864 in assay [19] and 1.54 in assay [20]. In addition, the z-score in assay [2] is -1.77 (inactive); in [3], -0.997 (inactive); in assay [4], -0.252 (inactive); in assay [6], 0.395 (inactive); in assay [14], 0.321 (inactive).
For `COC(=O)C(CC#Cc1ccc2c(c1)[C@]1(C(=O)N2)[C@H](c2ccccc2OCCO)N2[C@H](c3ccccc3)[C@H](c3ccccc3)OC(=O)[C@H]2[C@@H]1C(=O)NC[C@H](O)c1ccccc1)C(=O)OC`, the composite z-score in assay [1] is 1.54; in assay [5], 3.25; in assay [7], -0.324; in assay [8] it was 1.1; in [9], 1.04; in assay [10] it was -0.147. Also, the composite z-score is 1.65 in assay [11]; -0.378 in assay [12]; 0.702 in [13]; 0.928 in assay [15]; 1.26 in assay [16]; 0.361 in [17]. Also, the composite z-score in assay [18] was determined as 0.682; in assay [19] it was 0.521; in [20], 0.897. For the same compound, the z-score in [2] is 2.51 (inactive); in [3] it was 1.32 (inactive); in [4], 4.78 (inactive); in [6], 0.282 (inactive); in assay [14], -0.267 (inactive).
As for `CC(=O)NCCCC[C@@H]1NC(=O)[C@H]2C[C@@H](C(=O)NCCCC[N+](C)(C)C)[C@@H](c3cccc(OCCO)c3)N2C1=O`, the composite z-score in assay [1] worked out at 1.41; in [5], 1.97; in assay [7], 0.0503; in [8], 1.81; in [9], 1.01; in assay [10] it was 0.162. Moreover, the composite z-score in [11] was 0.0726; in assay [12], 0.186; in [13], -0.201; in assay [15], 1.37; in assay [16], 0.536; in assay [17], 1.17. Besides, the composite z-score in assay [18] was 1.54; in [19] it was 1.83; in assay [20], -0.416. The z-score in [2] was -0.369 (inactive); in [3], -1.27 (inactive); in [4] it was -1.92 (inactive); in assay [6], 1.08 (inactive); in assay [14], -0.307 (inactive).
Consider `COC(=O)[C@@]1(Cc2ccccc2)[C@H]2c3cc(C(=O)N(C)C)n(CCN4CNCC4=O)c3C[C@H]2CN1C(=O)c1ccccc1`, for which the composite z-score in assay [1] was 0.304; in assay [5], 1.42; in assay [7], 0.96; in assay [8], -0.652; in assay [9], 0.0743; in assay [10], 0.385. Also, the composite z-score in assay [11] was 1.59; in assay [12], 1.38; in [13], 1.31; in [15], -0.243; in assay [16] it was -0.604; in assay [17] it was -1.71. In addition, the composite z-score in assay [18] was -0.618; in assay [19], -1.59; in [20] it was 0.433. The z-score in [2] is 0.258 (inactive); in assay [3] it was 0.707 (inactive); in assay [4], 0.1 (inactive); in assay [6], -0.0469 (inactive); in [14], 1.25 (inactive).
